Source: PubChem BioAssay (National Center for Advancing Translational Sciences (NCATS))
p53 reactivator = restores transcriptional activity of mutant p53; H1299 p53-A138V BP100-luciferase reporter, luminescence, 24 h; Potency, µM (doses to about 92.2 µM), inactives show at the highest dose activity change, positive = activation, actives largely listed as activators; hit rate 0.063% among 320,000; AID 504706; further: potency means the concentration at half of the fitted maximal effect; % of control where 0% means no effect; nearly all actives have a fitted effect of over 45% in size
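p53-null H1299 cells stably carrying temperature-sensitive p53-A138V and a BP100-luciferase reporter were pinned with compounds (4-point, 1:5 series) and held 24 hrs at 37 deg C. Luminescence was read 10 min after detection reagent.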
VP16 counter = Gal4-VP16 reporter inhibition counter-screen; Drosophila S2 Gal4-VP16 UAS-luciferase, luminescence, 20 h; Potency, µM (doses to about 53.6 µM), without a hit: at the top dose activity, negative = inhibition, hits mostly inhibitors; hit rate 3.5% among 310,000;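 further: Gal4-VP16 expression switched on by copper sulfate through the metallothionein promoter; potency means the concentration at half of the fitted maximal effect; on the % scale 0 is the no-effect control and ±100 the full control effect; nearly all actives have a fitted effect of over 50% in size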
RORgamma inh = inhibitors of mouse ROR gamma transcriptional activity; Drosophila S2 Gal4-RORgamma UAS-luciferase reporter, 20 h; Potency, µM (titrated, usually from 53.6 µM), without a hit: at the highest dose activity change, negative = inhibition, most hits filed as inhibitors; hit rate 5.4% among 310,000; further: potency means the concentration at half of the fitted maximal effect; on the % scale 0 is the no-effect control and ±100 the full control effect; nearly all actives have a fitted effect of over 60% in size
Target sequence (P51450 whole entry, looked up, the tested form may be a part): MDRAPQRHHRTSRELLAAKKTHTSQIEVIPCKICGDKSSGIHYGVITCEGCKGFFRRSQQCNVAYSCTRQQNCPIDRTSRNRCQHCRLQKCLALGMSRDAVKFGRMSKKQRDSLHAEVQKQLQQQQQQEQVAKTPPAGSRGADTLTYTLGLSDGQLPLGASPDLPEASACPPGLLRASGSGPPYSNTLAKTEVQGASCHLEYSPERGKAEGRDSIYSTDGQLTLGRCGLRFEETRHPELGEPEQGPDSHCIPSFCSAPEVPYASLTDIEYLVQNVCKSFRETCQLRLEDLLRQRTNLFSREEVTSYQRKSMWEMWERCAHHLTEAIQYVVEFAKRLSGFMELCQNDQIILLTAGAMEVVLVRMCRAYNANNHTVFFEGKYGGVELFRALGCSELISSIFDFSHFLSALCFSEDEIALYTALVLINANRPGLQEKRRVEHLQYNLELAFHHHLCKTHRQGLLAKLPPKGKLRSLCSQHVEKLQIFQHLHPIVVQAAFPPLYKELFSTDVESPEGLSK
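Luciferase reporter read in Schneider cells carrying Gal4-RORγ (mouse) and UAS-Photinus luciferase; cells given compound 1 h before 700 uM copper sulfate induction, then incubated 20 h at ambient temperature.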
BRCA1 expr up = increases BRCA1 expression. MCF7-BRCA1-FFLuc reporter, luminescence, 48 h; response scale: scaled: vehicle 0%, 10 µM genistein 100%. Potency, µM (top dose mostly 46.1 µM), inactives show top-dose activation, hits mostly activators. hit rate 1.1% among 380,000; further: potency means the concentration at half of the fitted maximal effect; nearly all actives have a fitted effect of over 80% in size
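Quantitative HTS in MCF7 cells stably reporting BRCA1 expression via firefly luciferase. Compound treatment lasts 48 h at 37 °C in phenol-red free MEM. Activation is expressed relative to genistein at 10 microM and DMSO.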
ELG1 repair inh = blocks ELG1-dependent DNA repair in HEK293T cells | HEK293T ELG1-luciferase reporter, luminescence, 16 h; DNA damage induced by 5-fluorouridine | Potency, µM (doses to about 46.1 µM), without a hit: top-dose activity change, negative = inhibition, most hits filed as inhibitors | hit rate 2.3% among 330,000; further: potency means the concentration at half of the fitted maximal effect; on the % scale 0 is the no-effect control and ±100 the full control effect; nearly all actives have a fitted effect of over 55% in size
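Reporter activity after DNA damage by 5-fluorouridine is monitored. Compound-treated cells incubate 16 hr at 37 °C, then ONE-Glo is added for 30 min before luminescence reading.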
Giardia killer = Giardia lamblia killing | Giardia lamblia trophozoite viability | hit rate 0.15% among 340,000 | activity change, % at 7.66 µM, hits read low; in the data active means activity change below about -80%; inconclusive means between about -30% and that limit;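 further: parasites exposed to compound for two days anaerobically before the ATP read; on the % scale 0 is the no-effect control and ±100 the full control effect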
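Trophozoites 100 cells/well + cpd; 48 hrs, 37 deg C, anaerobic. ATPLite 1-Step added, 15-30 min RT, luminescence read (ATP-based viability).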
The depositor's hits bear a star; ? = inconclusive; nt = no result given. This is a sample that favours compounds with a hit; in the whole collection about 7.6% have one here. Unless noted, the call rests on the fitted dose curve; in most records, active means well fitted curve in the direction sought with a large enough effect; inconclusive means small, poorly fitted or top-dose-only effect, or another doubt; inactive means no such curve, though single readings can be large; an effect the other way counts as inactive or inconclusive.

SMILES | p53 reactivator | VP16 counter | RORgamma inh | BRCA1 expr up | ELG1 repair inh | Giardia killer
COCCN1CCN(c2cc(-c3ccccc3)nc3cc(-c4cccc(F)c4)nn23)CC1 | -9.2% | -20.9% | ? | -60.9% | 14.6µM* | -10.9
COc1ccc([C@H]2CC(=O)C=C(c3cccc4c3sc3ccccc34)C2)cc1OC | 5.0% | nt | nt | -22.9% | 8.2µM* | -7.6
O=C(Nc1ccc(CN2CCOCC2)cc1)c1cc2ccccc2o1 | 18.8% | ? | 11.2µM* | 26.1% | ? | -23.2
CCOC(=O)c1c(NC(NC(C)=O)C(Cl)(Cl)Cl)sc2c1CCCC2 (stereo not given) | -18.7% | -16.2% | ? | -27.0% | ? | 4.8
Cc1cccc(C)c1NC(=S)N/N=C/c1c(Cl)cccc1Cl | 4.1% | 2.51µM* | 0.501µM* | -29.0% | 6.2% | -16.4
CN(CC(=O)Nc1c(Cl)cccc1Cl)C(=O)c1ccccc1Cc1ccccc1 | 0.0% | nt | nt | -12.4% | 0.6% | 7.3
O=C(c1cc(-c2ccccc2O)on1)N1CCc2ccccc2C1 | ? | ? | -13.6% | 10µM* | ? | 2.4
O=C(CNC(=S)NC(=O)c1ccccc1)c1ccccc1 | 24.6% | ? | 11.2µM* | 68.7% | ? | -5.9
CC(C)(C)OC(=O)N/N=C/c1c[nH]c2ccccc12 | ? | -8.0% | 13.6% | 34.4% | ? | 7.3
CC1Oc2ccccc2N(CC(=O)N2CCCCC2)C1=O (stereo not given) | 6.5% | 0.8% | 23.7% | -11.7% | ? | 15.6
CC1(C)Cc2c(c(N3CCOCC3)nc3snc(NC(=O)c4ccccc4)c23)CO1 | -3.5% | ? | -15.5% | -39.9% | ? | -23.8
CCCCCC(=O)Nc1c(-c2cccs2)c(=O)c2ccccc2n1C | -3.8% | -2.0% | -13.7% | -12.1% | -17.4% | 2.4
Cc1ccc(C(=O)OCC(=O)Nc2cccc(S(=O)(=O)N3CCCCC3)c2)o1 | -0.9% | nt | nt | -5.8% | 0.0% | 4.6
Cc1cccc(N(CC(=O)NC2CCCC2)C(=O)c2cc3cc4cccc(C)c4nc3s2)c1C | -0.2% | -9.2% | -24.8% | -44.6% | 18.4µM* | 6.7
S=C(NCC1CCCO1)NC12CC3CC(CC(C3)C1)C2 (stereo not given) | 3.5% | 5.01µM* | 0.631µM* | -13.9% | -18.8% | 7.8
O=C(COc1c(Br)cc(Br)c2cccnc12)N1CCCCC1 | -3.0% | ? | 10µM* | -7.6% | -2.1% | 28.1
COc1ccc(S(=O)(=O)NCC(c2ccc3c(c2)OCO3)N2CCOCC2)cc1C (stereo not given) | 3.0% | nt | nt | -20.6% | 27.5% | 14.6
Cc1ccc2c(c1)nnn2C1CCN(S(=O)(=O)c2ccc(C(=O)N(C)C)cc2)CC1 | -13.7% | ? | 168.7% | -30.5% | 18.4µM* | -3.2
Cc1cc(/C=C(/C#N)c2nc3ccccc3[nH]2)c(C)n1-c1cccc([N+](=O)[O-])c1 | ? | -15.7% | -32.8% | -23.7% | 14.6µM* | ?
Cc1ccc(N2C(=O)c3ccccc3C2Nc2ccc(S(=O)(=O)N3CCOCC3)cc2)nc1 (stereo not given) | 9.3% | 16.6% | 17.9% | 14.1µM* | 4.2% | 3.9
O=C(CC12CC3CC(CC(C3)C1)C2)NC(=S)NCc1ccco1 | ? | ? | 3.55µM* | -41.5% | ? | -11.8
O=C(CN1CCCC1)Nc1ccccc1C(=O)c1ccccc1 | -2.1% | -2.9% | 20.0% | 8.3% | 36.1% | 8.3
COC(=O)c1cc(=O)c2c([N+](=O)[O-])ccc(OC)c2o1 | 3.3% | 1.5% | -1.0% | -8.2% | 11.0% | 1.1
Cc1noc(C)c1CN(C(=S)NC1CC1)c1ccccc1 | 6.7% | -0.3% | 39.6% | -2.6% | 8.8% | 1.2
CC(C)c1cc(C(=O)Nc2ccc3c(c2)OCO3)no1 | ? | ? | ? | 50.3% | ? | -19.2
SMILES | p53 reactivator | VP16 counter | RORgamma inh | BRCA1 expr up | ELG1 repair inh | Giardia killer
CC1CCN(CCC(=O)Nc2ccc(Cl)cc2)CC1 | -4.5% | -6.6% | -10.3% | -8.0% | -7.0% | 0.0
CCN(C(=O)COC(=O)c1nc2nc(C)cc(C)n2n1)C1CCCCC1 | 0.9% | nt | nt | 3.9% | 4.0% | -2.8
CC(C)(C)NC(=O)C(c1ccncc1)N(C(=O)c1csnn1)c1ccccc1 (stereo not given) | -8.2% | -6.3% | 0.5% | 5.2% | -1.3% | -8.9
Cc1ccc(-c2noc(C3CCCN(S(=O)(=O)c4ccc5ccccc5c4)C3)n2)o1 (stereo not given) | 1.8% | -7.9% | 28.3% | 7.3% | -14.1% | 8.6
CCCCC(CC(O)COCCC)c1n[nH]c(=S)n1-c1ccccc1 (stereo not given) | 1.7% | ? | 11.2µM* | -2.6% | -0.8% | 5.6
Cn1nccc1-c1cc(Cl)cc(Cl)c1O | -2.1% | 31.6µM* | ? | 11.9% | 7.1% | -20.4
O=C(NCCC1=CCCCC1)c1ccc2c(c1)N(Cc1ccc(Cl)cc1)C(=O)c1ccccc1S2=O (stereo not given) | nt | nt | nt | 5.2% | nt | nt
COC(=O)c1c(NC(=O)CN2CCC3(O)CCCCC3C2c2cc(OC)ccc2OC)sc(C)c1C (stereo not given) | 7.5% | -8.8% | ? | -81.6% | 9.2µM* | -9.2
O=[N+]([O-])c1cc([N+](=O)[O-])c2cccnc2c1Oc1ccccc1O | 29.0% | ? | 17.8µM* | -54.0% | -20.3% | 7.7
O=C(Nc1ccc2nn(-c3ccccc3)nc2c1)c1cccs1 | 3.9% | -13.4% | ? | 4.47µM* | ? | 9.1
COC(=O)N/N=C/c1cn(CCCOc2ccccc2)c2ccccc12 | 3.9% | -19.3% | 17.3% | -20.5% | 16.4µM* | -5.0
COC(=O)CSc1nc(C)cc(Oc2ccccc2)n1 | 2.8% | -0.3% | 10.1% | 0.0% | 7.3% | 10.2
COc1ccc(Br)cc1CNc1ccc(O)cc1 | -41.8% | ? | 8.91µM* | -47.0% | ? | -0.6
O=C(Nc1ccc(CN2CCOCC2)cc1)c1cc2ccccn2n1 | 4.2% | 20µM* | 10µM* | -45.3% | ? | -15.4
COc1ccccc1C(=O)NC(=O)CSc1nc2nc(C)cc(C)n2n1 | -0.8% | nt | nt | -3.9% | ? | -1.5
O=C(CSCc1ccccc1Cl)N1CCN(c2ccccn2)CC1 | 11.3% | ? | ? | ? | ? | 15.8
O=c1cc(-c2ccccc2Cl)oc2c([N+](=O)[O-])c(O)cc(O)c12 | -2.7% | ? | ? | 18.9% | 3.66µM* | -11.5
CCC(Sc1ccccn1)C(=O)Nc1nnc(C)s1 (stereo not given) | -1.4% | -29.9% | 10µM* | -21.3% | 0.2% | -20.8
COc1ccc(-c2cc(C(F)F)n3ncc(C(=O)NCCCN4CCCC4=O)c3n2)cc1 | -5.7% | -4.4% | 23.1% | 2.2% | 6.51µM* | -4.4
Cc1cc(-c2cccs2)n[nH]1 | ? | 6.6% | 23.7% | 25.5% | 3.9% | -15.9
O=C(c1cc(COc2cccc3cccnc23)on1)N1CCC[C@H]1CO | nt | nt | nt | 38.5% | nt | nt
